Inconclusive results are not listed. Calls of active or inactive are those of the source. Calls follow the shape of the dose curve; as a rule, active = well fitted cell-killing curve with a large enough effect in the repeat runs; inconclusive = weak or mixed curves, or effect the other way; inactive = flat fitted curve, though single readings scatter.
Experiment: qHTS assay to identify small molecule agonists of the estrogen receptor beta (ER-beta) signaling pathway - cell viability counter screen (AID 1259380); also: nearly all actives have a fitted effect of over 30% in size
Details: ER-beta-bla HEK293T viability, CellTiter-Glo luminescence, 16 h; series mostly up to 92.4 µM; activity change, negative = cytotoxicity: at the top concentration
Source text: National Center for Advancing Translational Sciences [NCATS]
NIH Chemical Genomics Center [NCGC]
U.S. Environmental Protection Agency [EPA]
National Institutes of Environmental Health Sciences [NIEHS]
National Toxicology Program [NTP]
U.S. Food and Drug Administration [FDA]
Estrogen receptor (ER), a nuclear hormone receptor, plays an important role in development, metabolic homeostasis and reproduction. Two subtypes of ER, ER-alpha and ER-beta, have similar expression patterns with some uniqueness in both types. Endocrine disrupting chemicals (EDCs) and their interactions with steroid hormone receptors like ER causes disruption of normal endocrine function. To identify the compounds that activate ER signaling, an ER beta-UAS-bla GripTite cell line (Life Technologies, Madison, WI, USA) containing a beta-lactamase reporter gene under the control of an UAS response element was used to screen Tox21 10K compound library. The cytotoxicity of the Tox21 compound library against the ER-beta-bla cell line was tested in parallel by measuring the cell viability using CellTiter-Glo assay in the same wells.
Tox21 Assay Protocol Summary:
ER-beta-UAS-bla HEK293T cells were dispensed at 2,000 cells/5 uL of assay medium containing 2% charcoal stripped FBS per well into black wall/clear-bottom 1536-well plates using a Multidrop Combi (ThermoFisher Scientific, Waltham, MA) dispenser. After the assay plates were incubated at a 37C and 5% CO2 for 6 hr, 23 nL of compounds dissolved in DMSO, positive controls or DMSO only was transferred to the assay plate by a Pintool station (Kalypsys, San Diego, CA). The plates were incubated at 37C and 5% CO2 for 16 hr. Then 1 uL of LiveBLAzerTM B/G FRET substrate was added using a BioRAPTR FRD (Flying Reagent Dispenser, Aurora Discovery, San Diego, CA) and then the plates were incubated at room temperature for 2 hours, and fluorescence intensity was measured by an Envision plate reader (PerkinElmer, Shelton, CT). For cell viability readout that measures cytotoxicity, 4 uL/well of CellTiter-Glo reagent was added into the assay plates using a FRD. After 30 min incubation at room temperature, the luminescence intensity in the plates was measured using a ViewLux (PerkinElmer) plate reader.
% is scaled to controls: 0 for no effect and ±100 for the full control effect; potency is read from the fitted curve at half-maximal effect.

SMILES	activity change, negative = cytotoxicity	Potency
CS(=O)(=O)Cl	6.27% (inactive)	
ClC(Cl)(Cl)Cl	7.33% (inactive)	
CC1=C2[C@H]3OC(=O)[C@@H](C)[C@@H]3CC[C@@]2(C)C=CC1=O	4.99% [at 42.5 µM] (inactive)	
COC[C@@H](NC(C)=O)C(=O)NCc1ccccc1	4.57% [at 42.5 µM] (inactive)	
CC(C)C(C)(N)C#N (stereo not given)	2.72% (inactive)	
O=C(Cl)c1ccccc1	4.75% (inactive)	
N[C@@H](Cc1ccc(Oc2cc(I)c(O)c(I)c2)c(I)c1)C(=O)O	8.08% [at 42.5 µM] (inactive)	
CCNc1nc(Cl)nc(NC(C)(C)C)n1	0.207% (inactive)	
Cc1ccc(S(=O)(=O)N[C@@H](CCCCN)C(=O)CCl)cc1	-19.3% [at 42.5 µM] (inactive)	
COc1cccc([C@@]2(O)CCCC[C@@H]2CN(C)C)c1	2.62% [at 42.5 µM] (inactive)	
Clc1nc(Cl)nc(Nc2ccccc2Cl)n1	3.71% (inactive)	
c1ccc2c(c1)CCNC2	-1.73% (inactive)	
CCC1(CC)C(=O)C=CNC1=O	12.3% [at 42.5 µM] (inactive)	
CCCOC(=O)Cc1ccc(OCC(=O)N(CC)CC)c(OC)c1	-1.38% [at 42.5 µM] (inactive)	
Clc1ccc(C(Cl)(Cl)Cl)cn1	-0.39% (inactive)	
CCOP(=S)(OCC)Oc1ccc(Cl)cc1Cl	-1.24% (inactive)	
BrCC1CO1 (stereo not given)	0.408% (inactive)	
O=C(NC(=O)c1c(F)cccc1F)Nc1cc(Cl)c(F)c(Cl)c1F	0.652% (inactive)	
O=C(O)C(F)(F)C(F)(F)C(F)(F)C(F)(F)C(F)(F)C(F)(F)F		54.5 µM (active)
CC(=O)CN(CC(C)=O)N=O	2.71% (inactive)	

SMILES	activity change, negative = cytotoxicity	Potency
Cc1ccc2c(c1)C1CN(C)CCC1N2 (stereo not given)	-1.6% [at 19 µM] (inactive)	
COc1cc(CCN)cc(OC)c1OC	11.3% (inactive)	
CCc1cc(OC)c(C[C@H](C)N)cc1OC		71.5 µM (active)
COc1ccccc1OC	6.72% (inactive)	
COC(=O)c1ccccc1CS(=O)(=O)NC(=O)Nc1nc(OC)cc(OC)n1	1.01% (inactive)	
CCCCOC(C)=O	3.3% (inactive)	
Cc1cc(OC(=O)N(C)C)nn1C(=O)N(C)C	4.46% (inactive)	
CCOC(=O)N(C)N=O	2.81% (inactive)	
CC1NCCOC1c1ccccc1 (stereo not given)	4% [at 42.5 µM] (inactive)	
OCC(Cl)CCl (stereo not given)	0.372% (inactive)	
CC(Cl)(Cl)Cl	1.54% (inactive)	
O=C(Cl)CCl	-2.77% (inactive)	
CCOC(=O)CCl	1.86% (inactive)	
CC(C)NCC(O)c1ccc([N+](=O)[O-])cc1 (stereo not given)	-0.599% [at 42.5 µM] (inactive)	
O=C(O)c1c(Cl)ccc2cc(Cl)cnc12	3.17% (inactive)	
Cc1ccc(Cl)c(O)c1	8.22% [at 42.5 µM] (inactive)	
CCOC(=O)COc1ccc(Cl)cc1Cl	1.66% (inactive)	
O=C(Cl)C(Cl)(Cl)Cl	1.85% (inactive)	
CCOC(=O)C(Cl)Cc1cc(-n2nc(C)n(C(F)F)c2=O)c(F)cc1Cl (stereo not given)	-5.1% (inactive)	
CCN(CCO)CCO	1.84% (inactive)	

Reference: PubChem BioAssay (Tox21)
